The full data set covers some 7,900 targets. This sample favours those with a hit. About 0.6% of all pairs of compound and target were hits. A number with no mark means an inactive call.
Compound: NC(=O)Nc1cc(-c2cccc(F)c2)sc1C(=O)N[C@H]1CCCNC1
Experiment: log2 fold change, soluble protein after heating vs DMSO (PISA); higher = thermal stabilisation; K562 cells, 10 uM, 30 min; active = over 0.2 and 3.5 SD of the protein, either way, in both replicates (recomputed)
Summary of the method: (§1)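 Soluble protein was quantified by TMTpro 16plex LC-MS/MS after channel sums were equalised. It was obtained as the supernatant after 21,000xg for 90 min from pooled aliquots of K562 cells (2×10^6 cells/mL, 10 μM compound, 30 min) heated for 3 min across 48°C-58°C and extracted in PBS with 0.5% NP-40 at 4°C. Thermal stability values are relative to control samples and come from duplicates. They are given as log2 fold changes.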

Chain of UniProt Q9NWX5 (Q9NWX5 whole entry, looked up): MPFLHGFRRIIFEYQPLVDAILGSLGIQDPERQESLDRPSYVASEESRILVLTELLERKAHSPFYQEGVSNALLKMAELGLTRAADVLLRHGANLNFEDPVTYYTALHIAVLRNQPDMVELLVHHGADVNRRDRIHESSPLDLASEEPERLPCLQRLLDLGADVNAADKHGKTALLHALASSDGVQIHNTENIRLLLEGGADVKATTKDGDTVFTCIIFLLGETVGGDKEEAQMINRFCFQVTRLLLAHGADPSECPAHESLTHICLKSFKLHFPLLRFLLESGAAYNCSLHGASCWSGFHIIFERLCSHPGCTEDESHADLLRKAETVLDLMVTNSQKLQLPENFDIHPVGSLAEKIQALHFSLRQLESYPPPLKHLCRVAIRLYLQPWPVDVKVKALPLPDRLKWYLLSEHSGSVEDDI
Chain of UniProt O00244 (O00244 whole entry, looked up): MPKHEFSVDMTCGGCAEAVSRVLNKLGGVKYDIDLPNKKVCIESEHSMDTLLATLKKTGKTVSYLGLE
Chain of UniProt Q00973 (Q00973 whole entry, looked up): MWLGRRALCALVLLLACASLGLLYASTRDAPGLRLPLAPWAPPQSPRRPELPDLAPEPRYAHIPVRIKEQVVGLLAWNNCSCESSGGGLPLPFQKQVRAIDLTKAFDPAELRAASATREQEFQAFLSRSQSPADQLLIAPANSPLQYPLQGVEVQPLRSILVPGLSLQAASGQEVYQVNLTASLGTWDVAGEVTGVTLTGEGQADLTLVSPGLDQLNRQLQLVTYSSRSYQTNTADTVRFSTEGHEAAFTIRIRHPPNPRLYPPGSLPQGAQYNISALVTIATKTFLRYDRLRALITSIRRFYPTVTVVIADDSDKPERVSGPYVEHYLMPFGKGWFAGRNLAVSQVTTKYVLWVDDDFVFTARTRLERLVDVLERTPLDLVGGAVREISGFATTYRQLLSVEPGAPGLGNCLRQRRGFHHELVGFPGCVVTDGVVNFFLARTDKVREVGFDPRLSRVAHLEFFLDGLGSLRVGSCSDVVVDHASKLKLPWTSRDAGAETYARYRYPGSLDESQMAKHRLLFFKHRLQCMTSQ
Chain of UniProt Q01484 (Q01484 whole entry, looked up): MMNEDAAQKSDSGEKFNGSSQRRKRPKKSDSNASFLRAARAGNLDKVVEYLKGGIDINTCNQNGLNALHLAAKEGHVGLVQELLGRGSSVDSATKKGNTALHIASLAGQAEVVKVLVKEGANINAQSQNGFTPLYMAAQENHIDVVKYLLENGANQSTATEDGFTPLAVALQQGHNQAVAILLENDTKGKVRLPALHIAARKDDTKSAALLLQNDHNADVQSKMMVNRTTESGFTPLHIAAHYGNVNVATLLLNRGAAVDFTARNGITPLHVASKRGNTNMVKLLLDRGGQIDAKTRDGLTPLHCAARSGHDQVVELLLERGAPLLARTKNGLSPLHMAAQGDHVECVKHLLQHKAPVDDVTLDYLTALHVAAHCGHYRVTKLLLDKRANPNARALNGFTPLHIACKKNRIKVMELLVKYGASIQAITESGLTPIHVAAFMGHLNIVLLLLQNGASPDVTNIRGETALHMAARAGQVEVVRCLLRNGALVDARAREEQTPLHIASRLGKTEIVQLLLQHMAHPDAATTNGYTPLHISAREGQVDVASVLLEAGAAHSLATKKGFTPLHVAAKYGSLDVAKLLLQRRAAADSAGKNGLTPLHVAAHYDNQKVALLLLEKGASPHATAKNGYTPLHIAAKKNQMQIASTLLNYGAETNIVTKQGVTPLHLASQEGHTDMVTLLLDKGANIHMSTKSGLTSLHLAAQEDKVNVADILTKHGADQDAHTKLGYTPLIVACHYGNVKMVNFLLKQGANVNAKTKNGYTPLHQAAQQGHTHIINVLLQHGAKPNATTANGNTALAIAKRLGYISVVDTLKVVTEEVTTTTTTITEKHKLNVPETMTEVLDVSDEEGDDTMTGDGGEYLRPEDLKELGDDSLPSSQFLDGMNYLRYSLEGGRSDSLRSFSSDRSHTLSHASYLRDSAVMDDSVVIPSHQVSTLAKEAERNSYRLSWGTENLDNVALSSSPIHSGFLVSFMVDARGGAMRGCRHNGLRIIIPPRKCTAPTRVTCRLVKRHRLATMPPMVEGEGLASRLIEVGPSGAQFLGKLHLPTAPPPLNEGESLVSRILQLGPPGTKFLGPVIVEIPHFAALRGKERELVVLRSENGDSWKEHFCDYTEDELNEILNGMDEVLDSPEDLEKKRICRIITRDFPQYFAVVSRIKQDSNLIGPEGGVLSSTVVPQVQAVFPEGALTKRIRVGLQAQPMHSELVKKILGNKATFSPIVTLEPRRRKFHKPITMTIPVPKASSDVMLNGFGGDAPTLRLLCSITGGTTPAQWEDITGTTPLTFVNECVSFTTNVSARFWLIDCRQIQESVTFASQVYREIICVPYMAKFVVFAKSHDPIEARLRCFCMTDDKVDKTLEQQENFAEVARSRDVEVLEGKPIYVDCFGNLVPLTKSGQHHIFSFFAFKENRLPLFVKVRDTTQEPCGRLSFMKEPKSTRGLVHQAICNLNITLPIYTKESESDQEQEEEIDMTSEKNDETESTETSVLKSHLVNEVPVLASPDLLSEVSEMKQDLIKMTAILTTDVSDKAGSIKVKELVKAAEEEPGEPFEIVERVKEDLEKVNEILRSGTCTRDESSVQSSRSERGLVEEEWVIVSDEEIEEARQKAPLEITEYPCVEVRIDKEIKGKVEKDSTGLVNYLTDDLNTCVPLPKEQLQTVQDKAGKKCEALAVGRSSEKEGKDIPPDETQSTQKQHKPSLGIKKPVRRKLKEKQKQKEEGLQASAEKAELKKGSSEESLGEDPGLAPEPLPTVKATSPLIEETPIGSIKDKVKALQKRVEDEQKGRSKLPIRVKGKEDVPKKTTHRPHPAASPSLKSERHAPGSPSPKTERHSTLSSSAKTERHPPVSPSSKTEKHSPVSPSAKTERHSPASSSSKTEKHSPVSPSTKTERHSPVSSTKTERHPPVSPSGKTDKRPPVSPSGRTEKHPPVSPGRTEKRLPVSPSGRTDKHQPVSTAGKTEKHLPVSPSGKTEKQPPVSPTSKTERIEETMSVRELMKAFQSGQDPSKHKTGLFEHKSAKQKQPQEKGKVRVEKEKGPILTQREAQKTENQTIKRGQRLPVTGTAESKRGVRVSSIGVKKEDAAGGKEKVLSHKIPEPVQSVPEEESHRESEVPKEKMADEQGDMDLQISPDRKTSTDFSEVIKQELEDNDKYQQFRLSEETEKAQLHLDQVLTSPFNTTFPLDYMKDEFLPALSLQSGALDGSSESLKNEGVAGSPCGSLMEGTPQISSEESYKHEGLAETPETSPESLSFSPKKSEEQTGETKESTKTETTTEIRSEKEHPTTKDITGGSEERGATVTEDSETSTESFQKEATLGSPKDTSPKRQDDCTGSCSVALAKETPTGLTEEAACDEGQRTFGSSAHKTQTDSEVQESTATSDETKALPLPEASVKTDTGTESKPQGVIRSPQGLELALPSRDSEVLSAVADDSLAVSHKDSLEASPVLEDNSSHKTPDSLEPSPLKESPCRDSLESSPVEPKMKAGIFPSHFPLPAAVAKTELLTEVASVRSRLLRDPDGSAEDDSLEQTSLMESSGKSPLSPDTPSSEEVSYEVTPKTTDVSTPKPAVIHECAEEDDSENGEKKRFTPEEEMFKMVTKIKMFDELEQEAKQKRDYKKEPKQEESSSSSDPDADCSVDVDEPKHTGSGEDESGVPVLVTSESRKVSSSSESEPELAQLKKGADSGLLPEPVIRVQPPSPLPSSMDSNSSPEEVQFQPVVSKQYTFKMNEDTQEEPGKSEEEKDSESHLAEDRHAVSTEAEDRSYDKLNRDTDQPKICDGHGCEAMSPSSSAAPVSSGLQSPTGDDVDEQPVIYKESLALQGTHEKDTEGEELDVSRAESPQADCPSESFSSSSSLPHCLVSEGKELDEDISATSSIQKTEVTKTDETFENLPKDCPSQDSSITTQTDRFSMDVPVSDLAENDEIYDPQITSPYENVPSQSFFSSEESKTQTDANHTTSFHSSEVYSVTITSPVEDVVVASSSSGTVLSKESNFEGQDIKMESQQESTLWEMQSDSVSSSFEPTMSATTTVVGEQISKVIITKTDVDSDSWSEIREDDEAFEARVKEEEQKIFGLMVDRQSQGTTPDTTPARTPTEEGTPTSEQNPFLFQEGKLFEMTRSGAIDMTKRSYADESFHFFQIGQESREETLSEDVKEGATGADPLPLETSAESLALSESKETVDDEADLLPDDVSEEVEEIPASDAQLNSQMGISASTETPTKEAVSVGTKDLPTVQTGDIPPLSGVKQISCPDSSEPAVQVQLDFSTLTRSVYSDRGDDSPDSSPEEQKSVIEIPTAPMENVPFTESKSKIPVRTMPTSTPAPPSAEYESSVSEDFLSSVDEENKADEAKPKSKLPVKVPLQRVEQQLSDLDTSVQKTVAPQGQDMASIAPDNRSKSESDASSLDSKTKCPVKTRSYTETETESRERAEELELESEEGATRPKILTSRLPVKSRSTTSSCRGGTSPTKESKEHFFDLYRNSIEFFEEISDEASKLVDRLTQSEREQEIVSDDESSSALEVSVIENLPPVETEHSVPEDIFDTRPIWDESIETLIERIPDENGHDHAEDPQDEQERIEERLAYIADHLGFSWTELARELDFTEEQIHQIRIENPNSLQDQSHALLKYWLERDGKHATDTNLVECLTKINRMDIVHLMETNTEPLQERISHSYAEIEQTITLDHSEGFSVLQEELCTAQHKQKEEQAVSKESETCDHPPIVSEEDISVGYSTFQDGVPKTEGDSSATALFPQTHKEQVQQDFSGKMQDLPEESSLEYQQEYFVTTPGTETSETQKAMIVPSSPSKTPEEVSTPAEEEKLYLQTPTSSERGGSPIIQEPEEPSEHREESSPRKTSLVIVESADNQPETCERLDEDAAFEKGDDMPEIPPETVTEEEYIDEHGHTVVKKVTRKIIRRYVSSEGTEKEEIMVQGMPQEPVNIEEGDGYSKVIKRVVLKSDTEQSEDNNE

| Target | log2 fold change |
| --- | --- |
| ARL3 (UniProt P36405) | 0.02 |
| ABCA4 (UniProt P78363) | 0.007 |
| AFDN isoform 5 (UniProt P55196) | -0.154 |
| AP2M1 (UniProt Q96CW1) | -0.293 (active) |
| ASB6 (UniProt Q9NWX5) | 0.076 |
| ATOX1 (UniProt O00244) | 0.175 |
| ADPRH (UniProt P54922) | 0.015 |
| ADAMTS5 (UniProt Q9UNA0) | 0.026 |
| AASDH (UniProt Q4L235) | -0.044 |
| ATP7B (UniProt P35670) | -0.051 |
| ATRN (UniProt O75882) | -0.007 |
| BRD3 (UniProt Q15059) | 0.008 |
| ACP1 (UniProt P24666) | -0.079 |
| BRIP1 (UniProt Q9BX63) | 0.139 |
| ARRDC1 (UniProt Q8N5I2) | 0.013 |
| ACTBL2 (UniProt Q562R1) | -0.205 |

| Target | log2 fold change |
| --- | --- |
| ADAM15 (UniProt Q13444) | -0.023 |
| AIP (UniProt O00170) | -0.004 |
| ATF1 (UniProt P18846) | 0.038 |
| ARFIP1 isoform 2 (UniProt P53367) | 0.11 |
| ACSL6 isoform 1 (UniProt Q9UKU0) | 0.061 |
| ARGLU1 (UniProt Q9NWB6) | -0.089 |
| BCLAF1 (UniProt Q9NYF8) | 0.01 |
| B4GALNT1 (UniProt Q00973) | -0.001 |
| ARFGAP1 (UniProt Q8N6T3) | -0.036 |
| ANK2 (UniProt Q01484) | -0.146 |
| ACTR1B (UniProt P42025) | 0.075 |
| AMD1 (UniProt P17707) | 0.043 |
| APOH (UniProt P02749) | -0.094 |
| APH1A (UniProt Q96BI3) | -0.048 |
| AUP1 (UniProt Q9Y679) | -0.013 |

Compound: NC(=O)c1cnc(N[C@@H]2CCCC[C@@H]2N)nc1Nc1cccc(-n2nccn2)c1
Experiment: as above
Summary of the method: as §1

| Target | log2 fold change |
| --- | --- |
| BSCL2 isoform 4 (UniProt Q96G97) | -0.197 |
| ARL3 (UniProt P36405) | -0.005 |
| ABCA4 (UniProt P78363) | -0.092 |
| ALG14 (UniProt Q96F25) | 0.018 |
| AFDN isoform 5 (UniProt P55196) | -0.009 |
| AP2M1 (UniProt Q96CW1) | 0.004 |
| ASB6 (UniProt Q9NWX5) | 0.161 |
| ATOX1 (UniProt O00244) | 0.273 |
| ADAMTS5 (UniProt Q9UNA0) | -0.065 |
| ATP7B (UniProt P35670) | -0.139 |
| ATRN (UniProt O75882) | -0.023 |
| BRD3 (UniProt Q15059) | -0.026 |
| ACP1 (UniProt P24666) | -0.24 |
| BRIP1 (UniProt Q9BX63) | -0.139 |
| ATXN3 isoform 1 (UniProt P54252) | -0.256 |
| ACTBL2 (UniProt Q562R1) | 0.038 |

| Target | log2 fold change |
| --- | --- |
| ADAM15 (UniProt Q13444) | 0.034 |
| AIP (UniProt O00170) | 0.011 |
| ARHGAP25 isoform 4 (UniProt P42331) | 0.068 |
| ABHD11 (UniProt Q8NFV4) | -0.089 |
| ATF1 (UniProt P18846) | 0.096 |
| ARGLU1 (UniProt Q9NWB6) | 0.01 |
| BCLAF1 (UniProt Q9NYF8) | 0.006 |
| B4GALNT1 (UniProt Q00973) | -0.062 |
| ARFGAP1 (UniProt Q8N6T3) | -0.033 |
| ANK2 (UniProt Q01484) | -0.196 |
| ACTR1B (UniProt P42025) | 0.027 |
| AMD1 (UniProt P17707) | -0.091 |
| APOH (UniProt P02749) | -0.109 |
| APH1A (UniProt Q96BI3) | -0.201 |
| AUP1 (UniProt Q9Y679) | -0.082 |
